# Only some compounds are listed: those with a hit (about 7.9% of all), similar ones and a draw of the others.
# Lassa entry inh = inhibitors of Lassa virus binding or cell entry | actives 1.2% (n = 300,000) | AID 540256 | Potency, µM (highest dose often 37.9 µM), for the others: at the top dose activity change, negative = inhibition, hits mostly inhibitors | Lassa virus pseudotype entry inhibition, cell reporter; calls by dose curve; tested in HEK293 cells; note: potency is the fitted concentration of half-maximal effect; nearly all actives have a fitted effect of over 50% in size
# FMDV inh = blocks foot and mouth disease virus | Potency, µM (series often up to 57.9 µM), for inactives: at the top dose activity change, negative = inhibition, usual class: inhibitors | actives 1.2% (n = 410,000) | AID 1159524 | FMDV antiviral cell-based qHTS; calls by dose curve; tested in HEK293T cells; note: read-out not given here; potency is the fitted concentration of half-maximal effect; nearly all actives have a fitted effect of over 45% in size
# HCMV inh = inhibitors of human cytomegalovirus. HFF cells, HCMV-luciferase reporter, 72 h; stronger effect = lower value. activity change, negative = inhibition, % at 57.5 µM. actives 4.5% (n = 410,000). AID 1259415; in the data active = activity change below about -60%; inconclusive = no clear call, values can overlap the other calls; inactive = above about -39%
#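 Human foreskin fibroblasts infected with luciferase-reporter HCMV at MOI 1 PFU/cell, compounds at two doses. Luciferase measured 72 h post infection; normalized to buffer-only basal and Salinomycin (10uM) controls.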
# HCV inhibitor = HCV inhibition; Huh7.5.1 HCVcc-Cre infection, luciferase reporter, 44 h; actives 3.4% (n = 340,000); Potency, µM (highest dose often 41.8 µM), inactives show at the top dose activity change, negative = inhibition, usual class: inhibitors; active = well fitted inhibition curve with a large enough effect; inconclusive = small, poorly fitted or top-dose-only effect, or another doubt; inactive = no such curve, though single readings can be large or run the other way; note: potency is the fitted concentration of half-maximal effect
#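 Luciferase read-out (15 sec integration) after a 15 min room-temperature substrate step quantifies HCVcc-Cre infection. Cells, 1,000 per well, had compound added 4 h post-plating, then virus at ~0.5 moi, and were cultured 44 h.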
# Marburg entry inh = Marburg virus entry inhibition | actives 1.8% (n = 300,000) | Marburg virus pseudotyped entry inhibition, cell reporter | Potency, µM (titrated, usually from 37.8 µM), inactives show at the top dose activity change, negative = inhibition, usual class: inhibitors; calls by dose curve; tested in HEK293 cells; note: potency is the fitted concentration of half-maximal effect
# The depositor's hits bear a star; ? = inconclusive; nt = no result shown; ! = not confirmed by another sample; [ ] = remark or other dose. % is set by controls: 0 for no effect and ±100 for the full control effect.
SMILES,Lassa entry inh,FMDV inh,HCMV inh,HCV inhibitor,Marburg entry inh
Cc1ccc(C(C)CCN2CCOc3ccc(CN4CCOCC4)cc3C2)o1 (centres undefined),nt,-7.8%,nt,nt,nt
COC(=O)C1=C(C)NC2=C(C(=O)CCC2)C1c1cn(Cc2ccc(Cl)cc2Cl)nc1-c1ccccc1 (centres undefined),7.0%,-4.2%,-60.7*,?,?
CCOC(=O)c1ccc(NC(=O)CC2Sc3ccc(C(F)(F)F)cc3NC2=O)cc1 (centres undefined),-5.5%[46.1 µM],-24.4%,-65.4*,nt,-15.4%[46.1 µM]
O=C(C[C@H]1C[C@H](C(=O)N2CCOCC2)[C@@]2(CCC3CCCC3)c3[nH]c4cc(-c5ccco5)ccc4c3CCN2C1=O)NCCN1CCOCC1,nt,?,-10.8,?,nt
CCCCC[C@H](O)/C=C/[C@H]1C=CC(=O)[C@@H]1CCCCCCC(=O)O,nt,-8.0%[6.7 µM],nt,nt,nt
Nc1n[nH]c(-c2ccc(Br)cc2)c1Cl,1.5%,-5.2%,-108.6*,-8.8%,-7.9%
CC(Oc1ccccc1)C(=O)OCc1cc(=O)n2nc(C(C)C)sc2n1 (centres undefined),6.9%[46.1 µM],-17.4%,-9.7,nt,nt
COc1cc(/C=C2\CCC(C)C3=C(c4cc(OC)c(OC)c(OC)c4)C(C#N)=C(N)OC32)cc(OC)c1OC (centres undefined),11.2µM*,?,54.2,?,?
O=C(COc1ccc(C(=O)c2ccc(F)cc2)cc1)Nc1cccc(S(=O)(=O)N2CCOCC2)c1,?,31.6µM*,-18.4,6.31µM*,-43.3%
Cc1ccnc(Nc2nc(-c3sc(C)nc3C)cs2)c1,14.9%[46.1 µM],-8.7%,-106.6*,8.91µM*,5.62µM*
Fc1ccc(NC(=S)Nc2ccc(Br)cc2)cc1,?,-6.0%,-78.5*,?,-37.7%
CCOC(=O)N1CCC2(CC1)OC(=O)C(C)=C2C(=O)NCc1ccccc1OC,17.8%[46.1 µM],-6.0%,?,nt,nt
C/C(CCc1ccc2c(c1)OCO2)=N\NC(=S)NC(C)C,nt,0.0%,-35.6,-7.1%,nt
CCOC(=O)CNC(=O)C1Cc2ccccc2CN1S(=O)(=O)c1cccs1 (centres undefined),-4.4%,1.0%,18.2,15.6%,?
Cc1ccc(C)c(NC(=O)CSc2nc3nc(-c4cccs4)cc(C(F)(F)F)c3c(=O)[nH]2)c1,nt,?,-11.9,?,5.0%
O=C(C1CCCN(S(=O)(=O)Cc2ccccc2)C1)N1CCC(Cc2ccccc2)CC1 (centres undefined),-16.6%,39.8µM*,-4.6,?,-28.0%
O=C(CCCN1C(=O)/C(=C/c2ccccc2Cl)SC1=S)NNC(=O)c1ccccc1Cl,?,?,-87.8*,12.0%,6.31µM*
COc1ccc(NC(C)=O)cc1NC(=O)c1cccc(S(=O)(=O)N2CCN(Cc3ccccc3)CC2)c1,-8.5%,-16.6%,-14.6,-23.7%,-3.9%
COc1ccc(C(C(=O)c2ccccc2)c2ccccc2)cc1 (centres undefined),nt,-12.0%,-82.3*,nt,nt
CCN(CC)S(=O)(=O)c1ccc(N2CCOCC2)c(NC(=O)c2cnccn2)c1,18.4%,-18.2%,?,-28.0%,-2.5%
O=C(NCCCN1CCOCC1)c1ccc2c(c1)N(Cc1cccc(Cl)c1)C(=O)c1ccccc1S2,-13.8%[46.1 µM],-21.0%,-89.0*,nt,nt
COc1ccc(C(=O)N2CCC[C@@]3(CCN(C)C3)C2)cc1,nt,-3.0%,nt,nt,nt
c1ccc(-c2noc(-c3ccc4c(c3)OCO4)n2)nc1,0.411µM*,nt,-80.7*,?,?
Cc1ccc(-n2[nH]c(C)c(/C=N/Nc3ccc([N+](=O)[O-])cc3[N+](=O)[O-])c2=O)cc1,1.0%,7.94µM*,?,?,?
COc1cccc(/C=C/C(=O)OCC(=O)Nc2ccccc2Sc2ccccc2)c1,-5.6%[46.1 µM],-5.7%,-64.8*,10.0%,-11.0%
SMILES,Lassa entry inh,FMDV inh,HCMV inh,HCV inhibitor,Marburg entry inh
COC(=O)NCC(c1ccco1)N1CCN(c2ccc(F)cc2)CC1 (centres undefined),-28.3%,2.6%,-13.6,28.2%,0.9%
CC(=O)c1ccc(S(=O)(=O)Nc2cccc(S(=O)(=O)NC3=NCCC3)c2)cc1,27.9%,19.1%,-14.6,-3.8%,?
Cc1ccc2oc(=O)c3cnn(CC(=O)N4CCN(c5ccccc5F)CC4)c3c2c1,15.2%[46.1 µM],0.0%,-0.7,nt,1.0%[46.1 µM]
CCCCNC(=O)c1c(N)[nH]c(C(=O)c2ccccc2)c1-c1ccccn1,nt,-21.1%,-9.7,nt,nt
CC(=O)OC1CC(OC2C(O)CC(OC3C(O)CC(OC4CCC5(C)C(CCC6C5CCC5(C)C(C7=CC(=O)OC7)CCC65O)C4)OC3C)OC2C)OC(C)C1OC1OC(CO)C(O)C(O)C1O (centres undefined),0.1µM*,0.0%,-97.6*,0.794µM*,?
O=C(CN1CCCC1c1cccs1)Nc1cccc(S(=O)(=O)N2CCCC2)c1 (centres undefined),nt,-25.0%,-33.3,10µM*,nt

# Screening data from PubChem BioAssay.
